Experimental data from PubChem BioAssay AID737 (Emory University Molecular Libraries Screening Center, 2007).
Results with a measured potency or affinity are listed apart. Calls of active or inactive are those of the source.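 How the source made its calls: active means fitted EC50 under 30 µM, or percent of control over 300% when no usable fit; inactive means the rest.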

Each compound was assayed against Estrogen receptor (Homo sapiens) (UniProt P03372) (assay: potentiators of ERα–SRC-1 coactivator binding, dose response, biochemical, TR-FRET, ERα LBD (AID 737)). Details: TR-FRET ER-alpha LBD / SRC-Cy5 coactivator recruitment; at 12.5 µM; stronger effect = higher value.
Estrogen receptor (Homo sapiens), sequence (P03372 whole entry, looked up, the tested form may be a part): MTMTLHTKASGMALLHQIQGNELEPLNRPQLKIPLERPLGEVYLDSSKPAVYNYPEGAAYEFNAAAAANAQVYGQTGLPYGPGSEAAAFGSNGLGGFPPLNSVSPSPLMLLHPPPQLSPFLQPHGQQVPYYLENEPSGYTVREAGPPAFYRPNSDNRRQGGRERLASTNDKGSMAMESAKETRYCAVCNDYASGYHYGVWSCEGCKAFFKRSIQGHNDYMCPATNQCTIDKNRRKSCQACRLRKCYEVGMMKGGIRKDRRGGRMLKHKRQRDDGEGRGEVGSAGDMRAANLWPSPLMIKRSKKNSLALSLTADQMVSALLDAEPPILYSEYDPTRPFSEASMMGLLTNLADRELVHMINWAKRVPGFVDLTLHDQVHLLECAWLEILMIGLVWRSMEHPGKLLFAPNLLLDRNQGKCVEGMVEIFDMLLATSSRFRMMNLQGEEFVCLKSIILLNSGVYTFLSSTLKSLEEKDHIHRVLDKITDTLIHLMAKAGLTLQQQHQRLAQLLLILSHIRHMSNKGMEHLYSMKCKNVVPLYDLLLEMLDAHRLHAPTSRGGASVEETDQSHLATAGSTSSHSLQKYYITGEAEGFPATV
With `COc1ccc(OC)c(C(=O)CSc2nnc(-c3ccc(OC)c(OC)c3)o2)c1` the percent of control was 662% (active).
With `Cc1ccc(S(=O)(=O)c2nc(S(C)(=O)=O)sc2NCC2CCCO2)cc1` (stereo not drawn) the percent of control was 136% (inactive).
In the case of `O=C(Nc1ccc(-c2noc(-c3cccs3)n2)cc1)c1cccnc1`, the percent of control is reported as 208% (inactive).
With `CCOC(=O)c1sc(NC(=O)c2ccc3ncsc3c2)nc1C` the percent of control was 349% (active).
`O=C(c1cc2ccccc2oc1=O)N(Cc1ccco1)Cc1cccs1` was tested, and the percent of control was 110% (inactive).
With `Cc1ccc(C)n1-c1cccc(C(=O)O)c1` the percent of control was 26.6% (inactive).
With `O=C(Cc1ccc(Cl)cc1)Nc1ccc2oc(-c3ccncc3)nc2c1` the percent of control was 207% (inactive).
`CCOC(=O)c1c(NC(=O)CSc2nnc(-c3ccccc3)o2)sc(C(C)=O)c1C` was tested, and the percent of control was 305% (active).
`CCOC(=O)Cn1c(-c2nonc2NC(=O)c2ccccc2F)nc2ccccc21` was tested, and the percent of control was 218% (inactive).
For `COc1ccc(-c2c(C#N)c(C)nc3c2C(=O)c2ccccc2-3)cc1`, the percent of control was 239% (inactive).
For `Cc1ccc(NC(=O)CSc2nnc(Cn3c(=O)sc4ccccc43)n2C)cc1Cl`, the percent of control was 165% (inactive).
For `O=C(COC(=O)C(O)c1ccccc1)c1ccc2c(c1)OCCO2` (stereo not drawn), the percent of control was 108% (inactive).
In the case of `CCOC(=O)N1c2ccccc2C=CC1OCC` (stereo not drawn), the percent of control is reported as 152% (inactive).
